Experimental data reported in PubChem BioAssay (NCATS).
Activity calls are given as the source filed them. The call rests on the fitted dose curve; in most records, active means well fitted inhibition curve with a large enough effect; inconclusive means small, poorly fitted or top-dose-only effect; inactive means no such curve, though single readings can be large or run the other way. Where a SMILES comes first, the peptide text is derived from it. [ ]: non-standard residue; d: D form. pGlu = O=C1CC[C@@H](C(=O)O)N1

assay: qHTS assay for measurement of the activity of small molecule inhibitors on Zika virus induced Caspase-3 activity in human astrocytoma cells (AID 1224859); details: SNB-19 ZIKV-induced caspase-3/7, luminescence, 6 h; series mostly up to 45.7 µM; activity change, negative = inhibition: at the top concentration
Description: National Center for Advancing Translational Sciences [NCATS]
Johns Hopkins University School of Medicine
Increase in the Caspase-3 activity indicates an activation of apoptosis cell death pathway caused by Zika virus infection in certain types of neuronal cells including human neural progenitor cells (hNPCs), astrocytes, and astrocytoma cell line (SNB-19). This cell-based caspase-3 activity assay measures the increased caspase-3 activity in the astrocytoma cell line (SNB-19) after a 6-hour Zika virus infection with a luminescence readout. A decrease in the luminescence signal in this assay by small molecule treatment indicates an inhibitory effect of that small molecule on the Zika virus induced caspase-3 activity that may correlate with its effect on reduction of Zika virus caused cell death.
The medium for SNB-19 cells is composed of RPMI 1640 (ATCC, Cat.# 30-2001), 10% fetal bovine serum (FBS) (GE healthcare Life Sciences, Cat.# SH30071.03), and 1% Pen/Strep (Gibco, Cat.# 15140-122). A Caspase-Glo 3/7 assay kit (catalog number G8092; Promega, Madison, WI) was used to detect caspase-3 activity induced by Zika virus infection in human cells. The reagent mixture was reconstituted as described in the protocol from the manufacturer. Polystyrene tissue culture treated and PDL coated white plates were obtained from Greiner Bio-One (Monroe, NC). Cells were seeded in 384- or 1536-well assay plates and cultured at 37 C with 5% CO2 for 16 to 20 hours. The typical cell seeding density in the 1536-well plate assay is 250 cells/well in 3ul medium for SNB-19 cells in tissue culture treated plates. Compounds were added to cells and incubated for one hour before addition of ZIKV solution to cells (2 FFU/cell). After incubation at 37 C with 5% CO2 for 6 hours, the reagent mixture of Caspase-Glo 3/7 assay kit was added to each well, followed by incubation at room temperature for 30 minutes. The luminescence intensity of the assay plates was measured using a ViewLux plate reader (PerkinElmer). Data were normalized by using the cell-containing wells without ZIKV as a negative control (0% induction of caspase 3/7 activity) and wells containing ZIKV infected cells (Caspase-3 activity induced) as a positive control (100% induction of caspase 3 activity). The percentage inhibitions of the increased Caspase-3 activity by small molecule inhibitors were then calculated.

Compound | activity change, negative = inhibition
C[N+]1(CC2COC(c3ccccc3)(c3ccccc3)O2)CCCCC1 (stereo not given) | -15.9% [at 20.5 µM] (inactive)
CCCCCCn1c(=O)c2c(ncn2C)n(C)c1=O | -1.77% (inactive)
CC(=O)N[C@@H](CO)C(=O)N[C@@H](CC(=O)O)C(=O)N[C@@H](CCCCN)C(=O)N1CCC[C@H]1C(=O)O (Ac-SDKP-OH) | -11.9% (inactive)
O=C(CCCl)NCc1ccccc1 | 3.48% (inactive)
COc1cc(C(=O)OC(COCCC(C)C)CN2CCOCC2)cc(OC)c1OC (stereo not given) | 6.32% (inactive)
CN1C(CSCC(F)(F)F)Nc2cc(Cl)c(S(N)(=O)=O)cc2S1(=O)=O (stereo not given) | 13.9% (inactive)
Nc1c(I)cc(I)c(C(=O)N(CCC(=O)O)c2ccccc2)c1I | 2.92% (inactive)
CCN(CC)CC(=O)OCC(=O)[C@@]1(O)CC[C@H]2[C@@H]3CCC4=CC(=O)CC[C@]4(C)[C@H]3[C@@H](O)C[C@@]21C | 8.42% (inactive)
[O-][n+]1cccc(/C(Cl)=N/OC[C@@H](O)CN2CCCCC2)c1 | 5.85% (inactive)
CC(=O)OCC[N+](C)(C)C | -15.1% (inactive)
CCNC(=O)[C@@H]1CCCN1C(=O)[C@H](CCCN=C(N)N)NC(=O)[C@H](CC(C)C)NC(=O)CNC(=O)[C@H](Cc1ccc(O)cc1)NC(=O)[C@H](CO)NC(=O)[C@H](Cc1c[nH]c2ccccc12)NC(=O)[C@H](Cc1cnc[nH]1)NC(=O)[C@@H]1CCC(=O)N1 ([pGlu]HWSYGLRP-NHEt) | 9.3% (inactive)
O=C(COCCOCCOCC(=O)Nc1c(I)cc(I)c(C(=O)O)c1I)Nc1c(I)cc(I)c(C(=O)O)c1I | -12.3% (inactive)
CCc1cccc2c(CCO)c[nH]c12 | -2.77% (inactive)
COc1ccc(-n2nc(CCC(=O)N(C)O)cc2-c2ccc(Cl)cc2)cc1 | 5.94% (inactive)
CC(=O)Oc1ccc(C2(c3ccc(OC(C)=O)cc3)Oc3ccccc3NC2=O)cc1 | 4.11% (inactive)
C=CCNc1nc(NCC=C)nc(N2CCN(C(c3ccc(F)cc3)c3ccc(F)cc3)CC2)n1 | 8.24% (inactive)
Cc1ccc(/C=N/n2c(-c3ccccc3)csc2=S)cc1 | -6.09% (inactive)
COc1ccc2c(c1)c(CC(=O)OC/C=C(\C)CC/C=C(\C)CCC=C(C)C)c(C)n2C(=O)c1ccc(Cl)cc1 | 0.487% (inactive)
CN1C(=O)c2ccccc2C1=O | -4.61% [at 92.8 µM] (inactive)
CC(C)OP(=O)(CP(=O)(OC(C)C)OC(C)C)OC(C)C | 2.53% (inactive)

Compound | activity change, negative = inhibition
N#Cc1cc(NC(=O)C(=O)O)c(Cl)c(NC(=O)C(=O)O)c1 | -4.78% (inactive)
Cc1cc(OCCOCC[N+](C)(C)Cc2ccccc2)ccc1C(C)(C)CC(C)(C)C | 99.1% (inactive)
Nc1nnnn1-c1ccccc1 | -0.933% (inactive)
CCCCN(CCN(CCCC)C(=O)N1CCOCC1)C(=O)N1CCOCC1 | -0.166% (inactive)
CN1[C@@H]2CC[C@H]1CC(NC(=O)n1c(=O)[nH]c3ccccc31)C2 (stereo not given in full) | 3.11% (inactive)
CCCCCN(CCCOC)C(=O)C(CCC(=O)O)NC(=O)c1ccc(Cl)c(Cl)c1 (stereo not given) | 2.34% (inactive)
C[C@H]1C[C@H]2[C@@H]3CCC4=CC(=O)C=C[C@]4(C)[C@H]3C(=O)C[C@]2(C)[C@@]1(O)C(=O)CO | 1.52% (inactive)
O=c1[nH]c2ccccc2c(=O)n1CCCl | -4.89% (inactive)
Cc1ccc(C(C)OC(=O)C2(C)CCC(C(=O)O)C2(C)C)cc1 (stereo not given) | 15.7% (inactive)
Cc1cc(CCCOc2c(C)cc(-c3noc(C(F)(F)F)n3)cc2C)on1 | 6.31% (inactive)
Cc1cc(O)c2c(O)c3c(O)cccc3cc2c1 | 3.99% (inactive)
Nc1ccc(C(=O)N2CC3CC(CN(Cc4ccccc4)C3)C2)cc1 | -3.29% (inactive)
Cc1c(N)cccc1C(F)(F)F | 13.4% (inactive)
CC(=O)N(CC(=O)N(C)C)c1ccccc1 | -5.4% (inactive)
Nc1ncnc2c1ncn2Cc1c(F)cccc1Cl | -8.13% (inactive)
O=C(c1ccco1)N1CCNCC1 | -0.022% (inactive)
Cc1ccc(-c2ccccc2C#N)cc1 | -4.52% (inactive)
C#CC(C)(CC)OC(=O)c1ccccc1C(=O)O (stereo not given) | -8.32% (inactive)
CN1N=C(C(N)=O)CCC1=O | 22% (inactive)
C#Cc1ccc(-c2ccccc2F)cc1 | -28.4% (inactive)
